Only a selection was taken, and hits are over-represented in it overall.
APE1 inh-1: inhibitors of human APE1 endonuclease. P27695. AID 2517. hit rate 0.35% among 350,000. recombinant APE1, TAMRA/BHQ-2 abasic DNA cleavage fluorescence. Potency, µM (highest dose often 65.8 µM), for inactives: at the top dose activity change, negative = inhibition, actives largely listed as inhibitors;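 further: plate controls were vehicle for no effect and reference inhibitor for full effect; nearly all actives have a fitted effect of over 55% in size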
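Enzyme (0.75 nM final) and test compound are incubated 15 min at room temperature before adding 50 nM quenched THF abasic-site duplex. Cleavage dequenches TAMRA, followed at 525/598 nm over three reads one minute apart.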
RECQ1 inh-1: RECQ1 (human) helicase inhibition; P46063; RECQ1 DNA unwinding, red fluorescence kinetic read; Potency, µM (highest dose often 57.3 µM), for inactives: at the top dose activity, negative = inhibition, actives largely listed as inhibitors; hit rate 0.54% among 240,000;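 further: plate controls were vehicle for no effect and no enzyme for full effect; nearly all actives have a fitted effect of over 30% in size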
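50 nM RECQ1T1 preincubated 15 min with compound in Tris pH 8.0 buffer with MgCl2, DTT, Tween-20 and 2.5 ug/ml poly(dI-dC); started with 200 nM TAMRA/BHQ-2 forked duplex and 2 mM ATP. Unwinding read as fluorescence (525/598 nm), two reads 2 h apart.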
TDP1 block: blocks human tyrosyl-DNA phosphodiesterase 1 | Q9NUW8 | recombinant TDP1, AlphaScreen DNA substrate cleavage | Potency, µM (highest dose often 130 µM), without a hit: top-dose activity change, negative = inhibition, hits mostly inhibitors | hit rate 0.28% among 350,000; further: nearly all actives have a fitted effect of over 40% in size
Target sequence (Q9NUW8 whole entry, looked up): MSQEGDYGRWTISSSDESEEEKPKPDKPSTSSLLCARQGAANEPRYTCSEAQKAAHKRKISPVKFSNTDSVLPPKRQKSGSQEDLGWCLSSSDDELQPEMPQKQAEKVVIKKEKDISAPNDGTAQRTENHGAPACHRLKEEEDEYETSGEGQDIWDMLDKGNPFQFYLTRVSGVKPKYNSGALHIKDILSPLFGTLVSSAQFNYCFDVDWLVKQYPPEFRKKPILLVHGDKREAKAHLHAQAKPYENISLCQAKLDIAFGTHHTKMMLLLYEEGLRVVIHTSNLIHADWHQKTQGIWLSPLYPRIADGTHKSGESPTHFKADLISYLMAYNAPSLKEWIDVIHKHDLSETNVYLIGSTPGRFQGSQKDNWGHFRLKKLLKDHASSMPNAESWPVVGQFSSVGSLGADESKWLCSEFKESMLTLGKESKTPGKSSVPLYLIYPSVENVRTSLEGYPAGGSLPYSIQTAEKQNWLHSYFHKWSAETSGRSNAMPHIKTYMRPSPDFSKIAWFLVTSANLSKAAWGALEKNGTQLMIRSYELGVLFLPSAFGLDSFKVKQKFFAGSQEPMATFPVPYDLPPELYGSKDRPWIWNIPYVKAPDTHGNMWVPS
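Enzyme-compound mixtures sat 15 min at room temperature, followed by a 5 min reaction with 15 nM final substrate and 10 min with AlphaScreen beads. Recombinant human Tdp1 was used at 1 nM final.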
JMJD2E inh: blocks human JMJD2E demethylase activity; B2RXH2; Potency, µM (doses to about 57.1 µM), without a hit: at the highest dose activity change, negative = inhibition, actives largely listed as inhibitors; AID 2147; JMJD2E catalytic domain, FDH-coupled NADH fluorescence (FDH is formaldehyde dehydrogenase); hit rate 1.6% among 230,000; active means well fitted inhibition curve with a large enough effect, not every such curve was filed as active; inconclusive means small, poorly fitted or top-dose-only effect, or another doubt; inactive means no such curve, though single readings can be large or run the other way;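 further: 0% = wells with enzyme and -100% = buffer wells without enzyme; nearly all actives have a fitted effect of over 50% in size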
BLM inh-1: Bloom syndrome helicase (human) inhibition; recombinant BLM DNA unwinding, fluorescence dequenching; Potency, µM (doses to about 56.1 µM), for inactives: top-dose activity change, negative = inhibition, most hits filed as inhibitors; hit rate 0.2% among 350,000; AID 2528;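 further: plate controls were vehicle for no effect and no enzyme for full effect; nearly all actives have a fitted effect of over 35% in size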
KAT2A inh: blocks human GCN5L2 histone acetyltransferase | Q92830 | GCN5L2 HAT assay, ThioGlo1 CoA-SH fluorescence | Potency, µM (doses to about 58.9 µM), inactives show at the top dose activity change, negative = inhibition, usual class: inhibitors | hit rate 0.21% among 390,000 | AID 504327
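ThioGlo1-coupled HAT assay: 20nM GCN5L2, 70uM acetyl-CoA, 75uM H3(1-25) peptide, pH 7.5. Fluorescence read at 340/540nm at start and after 20 min at room temperature.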
APE1 dye cs: displaces fluorescent dye from DNA, flagging APE1 artifacts | shares compounds with APE1 inh-1 | DNA fluorescent dye displacement counterscreen, fluorescence | Potency, µM (titrated, usually from 28.5 µM), without a hit: at the top dose activity change, negative = inhibition, hits mostly inhibitors | hit rate 7% among 480;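 further: loss of thiazole orange fluorescence as the dye is displaced from duplex DNA; 0% = ThO with dsDNA and no compound and -100% = ThO without dsDNA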
EndoIV counter: counter-screen for APE1 inhibitors: inhibitors of E. coli endonuclease IV; Potency, µM (titrated, usually from 27.1 µM), for inactives: at the top dose activity change, negative = inhibition, hits mostly inhibitors; E. coli Endo IV, fluorogenic AP-site DNA cleavage; shares compounds with APE1 inh-1; hit rate 4% among 560;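 further: plate controls were uninhibited enzyme wells for no effect and no enzyme buffer wells for full effect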
APE1 inh-2: APE1 (human) endonuclease inhibition, confirmation; shares compounds with APE1 inh-1; purified APE1, fluorogenic abasic-site DNA cleavage; Potency, µM (highest dose often 57.1 µM), without a hit: at the top dose activity change, negative = inhibition, most hits filed as inhibitors; hit rate 44% among 750; further: nearly all actives have a fitted effect of over 30% in size
APE1 FP: displaces DNA from human APE1 in FP assay | shares compounds with APE1 inh-1 | hit rate 7% among 480 | AID 2573 | Potency, µM (titrated, usually from 28.5 µM), for inactives: at the top dose activity, negative = inhibition, actives largely listed as inhibitors | APE1 binding to TAMRA-labelled double-stranded DNA, fluorescence polarization displacement
BLM inh-2: BLM (human) helicase inhibition, confirmation. Potency, µM, inactives show max response, negative = inhibition, actives largely listed as inhibitors. shares compounds with BLM inh-1. hit rate 40% among 220. BLM DNA unwinding, fluorescence quenching, biochemical;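 further: strand separation dequenches TAMRA so unwinding raises red fluorescence; series mostly up to about 69 µM; nearly all actives have a fitted effect of over 45% in size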
RECQ1 conf: confirmation of human RECQ1 helicase inhibitors. hit rate 28% among 610. shares compounds with RECQ1 inh-1. Potency, µM (top dose mostly 229 µM), without a hit: at the highest dose activity change, negative = inhibition, usual class: inhibitors. RECQ1 helicase DNA unwinding, fluorescence; further: nearly all actives have a fitted effect of over 45% in size
ADP FP counter: displaces ADP in a fluorescence polarization counter-screen for RECQ1 hits; Potency, µM (top dose mostly 228 µM), for inactives: at the top dose activity change, negative = inhibition, most hits filed as inhibitors; hit rate 27% among 530; shares compounds with RECQ1 inh-1; ADP fluorescence polarization displacement counterscreen; AID 2711; further: nearly all actives have a fitted effect of over 45% in size
RECQ1 inh-2: blocks human RECQ1 DNA unwinding; shares compounds with RECQ1 inh-1; recombinant RECQ1 DNA unwinding, red fluorescence; Potency, µM (doses to about 119 µM), for the others: top-dose activity, negative = inhibition, usual class: inhibitors; hit rate 15% among 1,100; AID 504841; further: nearly all actives have a fitted effect of over 50% in size
An asterisk follows results filed as active; i = inactive; u = inconclusive; x = no result shown; ! = not active in a repeat; [ ] = another dose, or the depositor's remark. Unless noted, the call rests on the fitted dose curve; in most records, active means well fitted curve in the direction sought with a large enough effect; inconclusive means small, poorly fitted or top-dose-only effect, or another doubt; inactive means no such curve, though single readings can be large; an effect the other way counts as inactive or inconclusive. Unless noted, on the % scale 0 is the no-effect control and ±100 the full control effect; potency means the concentration at half of the fitted maximal effect.

SMILES	APE1 inh-1	RECQ1 inh-1	TDP1 block	JMJD2E inh	BLM inh-1	KAT2A inh	APE1 dye cs	EndoIV counter	APE1 inh-2	APE1 FP	RECQ1 conf	ADP FP counter	RECQ1 inh-2	others
O=C(NC1CC1)c1cc(-c2ccco2)nc2ccccc12	11µM*	20µM*	4.5µM*	u	14µM*	u	u	u	25µM*	224%	20µM*	56µM*	x	BLM inh-2=20µM*
CC1=NN(c2ccccc2)C(=O)C1N=Nc1ccccc1 (stereo unspecified)	2%	-1%	8%	7%	1%	-2%	x	x	x	x	x	x	x
O=C(N/N=C/c1cccnc1)/C(=C\c1cccs1)NC(=O)c1ccccc1	3%	-7%	0%	-4%	3%	-8%	x	x	x	x	x	x	x
CCN(CC)CCCC(C)Nc1c2ccc(Cl)cc2nc2ccc(OC)cc12 (stereo unspecified)	28µM*	u	11%	u	-6%	u	x	7.9µM*	16µM*	x	32µM*	6.3µM*	x
CCN(Cc1ccccc1)Cc1c(O)ccc2oc(C)c(C(=O)Nc3ccccc3C)c12	x	x	7%	x	-6%	-2%	x	x	x	x	x	x	x
O=C(/C=C/c1ccc(O)c(O)c1)OC1C(O)CC(OC(=O)/C=C/c2ccc(O)c(O)c2)(C(=O)O)CC1O (stereo unspecified)	u	-2%	-9%	3.2µM*	6%	1%	-7%	104%	-11%[24.4 µM]	u	6%	-3%	x
O=C(O)Cc1nnc(-c2cc3ccccc3[nH]2)s1	x	x	0%	x	x	x	x	x	x	x	x	x	x
Cc1ccc(N=C2NC(=O)/C(=C/C=C/c3ccco3)S2)cc1	18µM*	18µM*	-6%	25µM*	16µM*	-7%	13µM*	u	u	-1%	u	x	u
O=C(CNC(=O)/C=C/c1ccco1)N=Nc1c(O)[nH]c2ccccc12	8.4µM*	x	40µM*	x	20µM*	-5%	x	x	x	x	x	x	x	BLM inh-2=20µM*
Cc1cc(C)cc(NS(=O)(=O)c2ccc(-c3cc(C)no3)cc2)c1	x	x	3%	x	-7%	-4%	x	x	x	x	x	x	x
COc1ccc(S(=O)(=O)NCCSCc2ccco2)cc1	u	u	3%	-11%	-16%	-20%	x	x	x	x	x	x	-15%
CCn1c(SCC(N)=O)nc2sc3c(c2c1=O)CCN(C)C3	5%	7%	0%	u	0.71µM*	-4%	x	x	x	x	x	x	x	BLM inh-2=10%
C=C1c2cccc(O)c2C(O)=C2C(=O)[C@@]3(O)C(O)=C(C(N)=O)C(=O)[C@@H](N(C)C)[C@@H]3[C@@H](O)[C@H]12	x	u	x	u	-5%[21.4 µM]	3.5µM*	-11%	24%	-5%[24.4 µM]	u	u	14µM*	x
Cc1nnc(NC(=O)CSCc2cc(=O)c3ccc(C)c(C)c3[nH]2)s1	x	x	3%	x	-5%	-1%	x	x	x	x	x	x	x
Oc1ccc(Nc2nc(NCC3CCCO3)c3ccccc3n2)cc1 (stereo unspecified)	-7%	14µM*	2%	-4%	16µM*	1%	x	x	x	x	25µM*	u	40µM*	BLM inh-2=14µM*
COC/C=C/C1=CC2=CC(=O)C(C)(OC(=O)c3cnc4ccccc4n3)C(=O)C2=CN1CCOC (stereo unspecified)	-1%[12.4 µM]	i[11.5 µM]	7%[12.3 µM]	-2%[11.4 µM]	-9%[12.4 µM]	x	x	x	x	x	x	x	x
O=C(Nc1ccc2nc(-c3ccco3)c(-c3ccco3)nc2c1)N1CCN(c2ccccn2)CC1	8%	-1%	0%	5%	4.5µM*	10µM*	x	x	x	x	x	x	x	BLM inh-2=u
O=C1NC(=S)SC1=C1CCCC1	10µM*	7.9µM*	x	-19%	u	-24%	5%	61%	u	-4%	u	45µM*	x
CCc1ccc(-n2nnnc2SCC(=O)Nc2ccc(NC(C)=O)cc2)cc1	-2%	x	x	x	0%	-6%	x	x	x	x	x	x	x
O=C(O)CSC1=NS(=O)(=O)c2ccccc21	x	x	-3%	x	x	x	x	x	x	x	x	x	x
CCC(CC)C(=O)Nc1ccc2nc(SCC(=O)N3CCOCC3)sc2c1	x	x	5%	x	-3%	-4%	x	x	x	x	x	x	x
N=C1/C(=C\c2ccc(-c3cccc(C(=O)O)c3)o2)C(=O)N=C2SC=C(c3ccccc3)N12	40µM*	u	50µM*	u	-24%	-22%	x	x	40µM*	x	x	x	u
COc1ccc(S(=O)(=O)NCCCCC(=O)O)cc1C(=O)O	3%	-7%	3%	1%	3%	-4%	x	x	x	x	x	x	x
CCOC(=O)c1cc(-c2ccc(OC)cc2)nn1-c1ccccc1C(=O)O	2.5µM*	7.9µM*	7.9µM*	-21%	-18%	-29%	x	x	40µM*	x	u	49%[91.9 µM]	u
